# Test results from the supplement of paper PMC10811239.
# System: LEGO organoid PTCC (PTEN-/-; TP53-/-; CDKN2A-/-; CDKN2B-/-)
# Experiment: bioluminescence (viable cell) signal fold change after vs before treatment, normalised to DMSO (ratio); higher = more tumour cell growth / less inhibition
# Conditions: 10 µM; treatment time 6 days
# Method: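 Luc2-labelled iPSC-derived glioblastoma-like organoids (LEGOs, genotypes PT = PTEN-/-;TP53-/-, PTCC = plus CDKN2A/B-/-, PTN = plus NF1-/-) were treated with 10 uM drug for 6 days (applied every other day) at 37 C. Bioluminescence imaging was done before treatment and 2 days after the last dose. BLI signals were normalised to the DMSO control on the same day and then to the pre-treatment signal (N=3).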
row,SMILES,bioluminescence
1,CN1CCN(CCCN2c3ccccc3Sc3ccc(C(F)(F)F)cc32)CC1.Cl.Cl [Trifluoperazine dihydrochloride],1.31
2,Cc1nc(Nc2ncc(C(=O)Nc3c(C)cccc3Cl)s2)cc(N2CCN(CCO)CC2)n1 [Dasatinib],0.977
3,O=C(O)c1cc(/N=N/c2ccc(S(=O)(=O)Nc3ccccn3)cc2)ccc1O [Sulfasalazine],1.43
4,CCOc1nc2cccc(C(=O)OC(C)OC(=O)OC3CCCCC3)c2n1Cc1ccc(-c2ccccc2-c2nn[nH]n2)cc1 (configuration not stated) [Candesartan Cilexetil],1.17
5,O=C1CCc2ccc(OCCCCN3CCN(c4cccc(Cl)c4Cl)CC3)cc2N1 [Aripiprazole],0.382
6,CC[C@@]1(O)C(=O)OCc2c1cc1n(c2=O)Cc2cc3c(CN(C)C)c(O)ccc3nc2-1.Cl [Topotecan hydrochloride],0.236
7,CS(=O)(=O)c1ccc(C(=O)Nc2ccc(Cl)c(-c3ccccn3)c2)c(Cl)c1 [Vismodegib],2.45
8,Cc1ccc(Nc2nccc(N(C)c3ccc4c(C)n(C)nc4c3)n2)cc1S(N)(=O)=O [Pazopanib],0.395
9,O=C1Nc2ccc(Cl)cc2[C@@](C#CC2CC2)(C(F)(F)F)O1 [Efavirenz],1.96
10,CCCCCOC(=O)Nc1nc(=O)n([C@@H]2O[C@H](C)[C@@H](O)[C@H]2O)cc1F [Capecitabine],1.71
11,O=C1CCC(N2C(=O)c3ccccc3C2=O)C(=O)N1 (configuration not stated) [Thalidomide],0.79
12,Nc1nnc(-c2cccc(Cl)c2Cl)c(N)n1 [Lamotrigine],2.24
13,C[C@H](C(=O)O)c1cccc(C(=O)c2ccccc2)c1 [(S)-(+)-Ketoprofen],1.1
14,CC(=O)Nc1nnc(S(N)(=O)=O)s1 [Acetazolamide],1.7
15,CC(=O)[C@H]1CC[C@H]2[C@@H]3CCC4=CC(=O)CC[C@]4(C)[C@H]3CC[C@]12C [Progesterone],0.682
16,Nc1cccc2c1C(=O)N(C1CCC(=O)NC1=O)C2=O (configuration not stated) [Pomalidomide],2.56

row,SMILES,bioluminescence
1,Clc1ccc(COC(Cn2ccnc2)c2ccc(Cl)cc2Cl)c(Cl)c1.O=[N+]([O-])O (configuration not stated) [Miconazole nitrate],0.22
2,Cl.CN(C)CC\C=C1\c2ccccc2C=Cc2ccccc12 [Cyclobenzaprine hydrochloride],1.61
3,Cc1cn([C@H]2C=C[C@@H](CO)O2)c(=O)[nH]c1=O [Stavudine],0.83
4,CC(=O)NCCCS(=O)(=O)[O-].CC(=O)NCCCS(=O)(=O)[O-].[Ca+2] [Acamprosate calcium],0.374
5,Nc1nc2c(ncn2COCCO)c(=O)[nH]1 [Aciclovir],2.16
6,Cc1cccc(C)c1OCC(=O)N[C@@H](Cc1ccccc1)[C@@H](O)C[C@H](Cc1ccccc1)NC(=O)[C@H](C(C)C)N1CCCNC1=O [Lopinavir],0.969
7,O=C([O-])Cc1ccccc1Nc1c(Cl)cccc1Cl.[Na+] [Diclofenac sodium],1.05
8,Nc1ccn([C@@H]2CS[C@H](CO)O2)c(=O)n1 [Lamivudine],0.674
9,CO[C@H]1/C=C/O[C@@]2(C)Oc3c(C)c(O)c4c(O)c(c(/C=N/N5CCN(C6CCCC6)CC5)c(O)c4c3C2=O)NC(=O)/C(C)=C\C=C\[C@H](C)[C@H](O)[C@@H](C)[C@@H](O)[C@@H](C)[C@H](OC(C)=O)[C@@H]1C [Rifapentine],0.434
10,NC[C@H]1CC[C@H](C(=O)O)CC1 [Amstat],0.622
11,CC(C)Nc1cccnc1N1CCN(C(=O)c2cc3cc(NS(C)(=O)=O)ccc3[nH]2)CC1.CS(=O)(=O)O [Delavirdine mesylate],0.912
12,Cl.O=c1n(CCCN2CCN(c3cccc(Cl)c3)CC2)nc2ccccn12 [Trazodone hydrochloride],2.62
13,Cl.Cc1ccsc1\C(=C\CCN1CCC[C@H](C1)C(O)=O)c1sccc1C [Tiagabine hydrochloride],2.4
14,C[C@@H]1CCN(C(=O)CC#N)C[C@@H]1N(C)c1ncnc2[nH]ccc12 [Tofacitinib],1.34
15,C[C@@H]1O[C@]2(CS1)CN1CCC2CC1.C[C@@H]1O[C@]2(CS1)CN1CCC2CC1.Cl.Cl.O [Cevimeline hydrochloride hemihydrate],1.04
16,CCOc1nc2cccc(C(=O)O)c2n1Cc1ccc(-c2ccccc2-c2nn[nH]n2)cc1 [Candesartan],1.68
